Rows were chosen to be rich in hits. Some 1.6% of all compounds tested hit in one or more screens of this group.
Plk1 PBD FP: blocks phosphopeptide binding to human Plk1 polo box domain; 97,000 tested, 0.13% active; Plk1 PBD phosphopeptide binding, fluorescence polarization; P53350; AID 693; inhibition, %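 (tested at about 20 µM)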; in the data active = inhibition above about 34%, passing the limit was not always enough
Smad3 inh: inhibitors of human Smad3 transcription factor binding | P84022 | TR-FRET Smad3/Dy647-FoxH1 peptide binding, europium anti-His | inhibition, % at 25 µM | 88,000 tested, 0.29% active | AID 630;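 active = compounds that reduce the energy-transfer binding signal between the protein and its labelled peptide by more than half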;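 note: 0% = Smad3 plus labelled peptide maximal FRET and 100% = peptide-only background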
FAK blocker: blocks human focal adhesion kinase activity; Q05397; inhibition, %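 (tested at 7 µM)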; AID 727; biochemical FAK kinase activity assay; 97,000 tested, 0.84% active; in the data active = inhibition above about 19%;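 note: 0% = DMSO and 100% = reference compound high control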
Target sequence (Q05397 whole entry, looked up): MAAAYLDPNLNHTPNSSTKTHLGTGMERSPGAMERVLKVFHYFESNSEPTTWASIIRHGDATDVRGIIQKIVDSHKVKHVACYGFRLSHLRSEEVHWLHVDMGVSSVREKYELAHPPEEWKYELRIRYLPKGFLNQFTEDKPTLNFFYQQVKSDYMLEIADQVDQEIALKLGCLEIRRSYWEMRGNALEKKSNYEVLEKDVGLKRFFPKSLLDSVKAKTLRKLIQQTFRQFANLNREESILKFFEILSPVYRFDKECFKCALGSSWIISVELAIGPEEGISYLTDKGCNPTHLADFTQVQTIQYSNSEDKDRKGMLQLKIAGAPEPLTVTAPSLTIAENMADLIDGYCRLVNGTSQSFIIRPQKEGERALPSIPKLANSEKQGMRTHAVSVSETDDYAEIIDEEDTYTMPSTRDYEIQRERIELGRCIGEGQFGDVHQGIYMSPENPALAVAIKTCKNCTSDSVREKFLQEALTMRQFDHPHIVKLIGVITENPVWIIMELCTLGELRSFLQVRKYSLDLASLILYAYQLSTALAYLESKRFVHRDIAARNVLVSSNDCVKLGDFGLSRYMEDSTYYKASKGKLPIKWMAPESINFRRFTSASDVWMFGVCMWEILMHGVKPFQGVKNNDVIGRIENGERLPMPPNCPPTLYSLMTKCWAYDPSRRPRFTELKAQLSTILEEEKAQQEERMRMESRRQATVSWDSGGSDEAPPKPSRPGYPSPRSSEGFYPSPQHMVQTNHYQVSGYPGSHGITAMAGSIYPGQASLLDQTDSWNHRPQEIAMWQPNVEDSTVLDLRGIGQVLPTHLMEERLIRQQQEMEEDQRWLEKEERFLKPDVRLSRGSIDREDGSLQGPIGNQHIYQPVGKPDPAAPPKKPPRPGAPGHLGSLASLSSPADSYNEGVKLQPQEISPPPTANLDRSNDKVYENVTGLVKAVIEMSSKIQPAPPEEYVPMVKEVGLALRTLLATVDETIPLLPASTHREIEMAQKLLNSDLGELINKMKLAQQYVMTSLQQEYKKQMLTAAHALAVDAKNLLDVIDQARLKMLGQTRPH
PLK1 inh: inhibitors of human PLK1 kinase. P53350. recombinant PLK1 kinase, TR-FRET peptide phosphorylation. inhibition, % at 10 µM. 97,000 tested, 0.53% active. AID 619;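 active = inhibition of 50% or more in the single-concentration screen; inactive = inhibition below 50%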;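 note: 0% = DMSO max control and 100% = H-89 dihydrochloride min control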
EphB4 ephrin blk: antagonists of human EphB4-ephrin-B2 interaction | 97,000 tested, 0.15% active | inhibition, % at 7 µM | P54760 | EphB4 LBD / TNYL-RAW-Alexa532 peptide, fluorescence polarization | AID 720;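 active = inhibition above the screen-wide mean inhibition plus 3 SD, cut at about 15% in these data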;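 note: 0% = DMSO wells and 100% = excess unlabeled TNYL-RAW peptide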
* marks the source's active call; other numbers are inactive results; · = no result given; ! = a repeat was not active; [ ] = remark or other dose.

SMILES | Plk1 PBD FP | Smad3 inh | FAK blocker | PLK1 inh | EphB4 ephrin blk
Cc1ccc(CN2CCNC(=O)C2CC(=O)O)cc1 (stereo not drawn) | -14.9 | 4.2 | -4.3 | 60.9* | -3.8
Clc1ccc(CSCc2ccc(Cl)cc2Cl)c(Cl)c1 | · | -2.9 | · | · | ·
COc1ccc(CN2CCNC(=O)C2CC(=O)O)cc1OC (stereo not drawn) | 7.1 | 0.0 | -1.0 | -9.3 | 5.8
Cc1ccc(C(=O)CC2(O)C(=O)N(C)c3ccccc32)o1 (stereo not drawn) | 10.2 | 3.3 | -0.5 | 63.4* | -5.1
COc1ccc(-c2onc3ccc(Cl)cc23)cc1 | -7.7 | · | -0.7 | -12.1 | 5.2
COCCNC(=O)C(c1ccc(C)o1)N(Cc1ccco1)C(=O)c1snc(C(N)=O)c1N (stereo not drawn) | -13.9 | -0.5 | 2.6 | -14.7 | -0.9
O=C(CSc1nc(-c2ccco2)cc(C(F)(F)F)n1)Nc1ccc2c(c1)CCC2 | 0.7 | 0.7 | -1.4 | -13.0 | -5.5
Nc1ncnc2c1ncn2[C@H]1O[C@@H](C(=O)O)[C@H](O)[C@H]1O | · | -0.2 | · | · | ·
Cc1ccc(Cl)cc1N1CCN(C(=O)C2CCN(c3nnc(-n4cccc4)s3)CC2)CC1 | · | -4.3 | · | · | ·
c1ccc(CN2COc3c(ccc4c5c(ccc34)CN(Cc3ccccc3)CO5)C2)cc1 | · | 47.3 | · | · | ·
C#CCn1c(=NC(=O)CN2C(=O)CCC2=O)sc2cccc(C)c21 | -38.8 | 1.2 | 4.3 | 62.4* | -1.7
O=C(O)c1ccc(Nc2ccnc3cc(Cl)ccc23)cc1O | · | 13.5 | · | · | ·
CN(C)CCNc1ccccn1 | · | -10.7 | · | · | ·
CCOC(=O)c1sc(C)c2c1NC1(CCCCC1)NC2=O | -0.8 | -8.6 | -0.5 | -9.8 | -5.0
C[C@H](CCC(=O)NN)[C@@H]1CC[C@@H]2[C@H]3CC[C@H]4C[C@@H](O)CC[C@]4(C)[C@@H]3CC[C@]21C | · | 6.9 | · | · | ·
NS(=O)(=O)c1ccc(NCc2cnc3ccccc3c2)cc1 | · | 102.1* | · | · | ·
Nc1ccccc1S[C@@H](C[N+](=O)[O-])c1ccc2c(c1)OCO2 | · | 22.4 | · | · | ·
Cc1cc(C)c2cc3c(N)c(C(=O)N4CCc5ccccc5C4)sc3nc2c1 | -7.1 | · | 1.9 | -9.2 | 3.2
O=C1CNCCCN2CCN(CCCNCC(=O)Nc3ccc(cc3)S(=O)(=O)c3ccc(cc3)NC(=O)CNCCCN3CCN(CCCNCC(=O)Nc4ccc(cc4)S(=O)(=O)c4ccc(cc4)N1)CC3)CC2 | · | 49.4 | · | · | ·
CCOC(=O)c1ccc(NC(=S)NCC(O)c2ccccc2)cc1 (stereo not drawn) | -16.3 | · | -7.5 | -2.2 | 16.9*
COC(=O)CSc1nc(C)cc(Oc2ccccc2)n1 | -3.9 | 4.0 | 0.0 | 58.8* | -3.6
Cc1cc(Oc2ccccc2)nc(SCC(=O)Nc2ccc(Cl)cc2Cl)n1 | -6.0 | 4.8 | 1.6 | -9.1 | 0.2
O=C(NCCN1CCN(c2ccccc2)CC1)C1CCN(S(=O)(=O)N2CCOCC2)CC1 | -9.0 | -1.6 | -2.4 | 56.0* | -0.6
O/N=C/c1cc(Br)ccc1OCc1ccccc1F | 14.9 | · | 20.5* | -2.7 | -9.4
CN1CCN(CCCN2c3ccccc3Sc3ccc(C(F)(F)F)cc32)CC1 | · | 69.8*! | · | · | ·
SMILES | Plk1 PBD FP | Smad3 inh | FAK blocker | PLK1 inh | EphB4 ephrin blk
CC(NC(=O)c1ccccc1NC(=O)CSc1nnnn1C)c1ccccc1 (stereo not drawn) | 12.1 | 2.3 | -0.9 | -7.3 | 3.8
Nc1ccccc1CCCC(=O)O | · | 7.4 | · | · | ·
S=C(Nc1ccc2cn[nH]c2c1)Nc1ccc2cn[nH]c2c1 | · | 45.1 | · | · | ·
C=CCOc1ccc(Br)cc1/C=N/O | 21.9 | -11.4 | 6.0 | -4.9 | -3.6
Brc1ccc2[nH]ncc2c1 | -6.2 | -9.5 | 3.2 | 50.7* | -6.6
O=C(CSc1nc(-c2ccco2)cc(C(F)(F)F)n1)NC1CCCC1 | 17.6 | -5.5 | 1.8 | 68.5* | -2.0
O=C(N/N=C/c1ccc([N+](=O)[O-])s1)c1cccc(Br)c1 | 24.1 | 11.1 | 21.1* | -18.5 | -4.3
Cc1ccccc1NC(=O)CN1C(=O)S/C(=C\c2cccn2-c2cccc(C(=O)O)c2)C1=O | 15.1 | · | -2.8 | -7.5 | -12.1
O=C(CSc1nccc(=O)[nH]1)c1ccccc1Br | 14.2 | 14.9 | -0.4 | -12.0 | 5.6
CC1=Nc2ccccc2/C1=C\c1nc(-c2ccc(F)cc2)oc1O | -36.9 | -1.5 | -1.0 | -12.4 | 15.4*
CCOC(=O)c1sc2nc(C)c3c(c2c1N)CC(C)(C)OC3 | -9.0 | -23.0 | 14.9 | -17.2 | 15.4*
Cc1cc(Cc2cc(C)c(N)cc2N)c(N)cc1N | · | 102.1* | · | · | ·
Cc1cc(C)c(S(=O)(=O)c2ccccc2)c(Cl)n1 | 8.9 | · | 1.6 | 63.9* | -6.1
Cc1ccc(C)c(C(=O)n2cnnc2N)c1 | 7.5 | -4.2 | 3.2 | 54.5* | 1.3
COc1ccc2ccc3c(c2c1)N=CC1(O3)N(C)c2ccccc2C1(C)C (stereo not drawn) | -7.0 | 3.4 | 16.7 | -0.3 | -0.9
O=C(Nc1c(Cl)cc(Cl)cc1C(=O)NCc1cccnc1)c1ccc(Cl)cc1Cl | 57.4* | · | -1.7 | -7.6 | -10.2
Cc1ccc(C)c(C(=O)NCc2ccncc2)c1 | -7.8 | 8.4 | -2.1 | -7.3 | 0.5
c1ccc([C@H](c2cccc3c2ccc2ccccc23)[C@H](c2ccccc2)c2cccc3c2ccc2ccccc23)cc1 | · | -0.4 | · | · | ·
CC1(C)Cc2ccccc2-c2nnc(SCC(=O)Nc3nc4ccccc4s3)n21 | -11.3 | 1.1 | 0.0 | -4.3 | 17.8*
Nc1nncn1C(=O)c1cccs1 | -9.6 | 2.6 | 0.3 | 57.4* | -0.1
O=C(NCCCN1CCN(c2ccccc2F)CC1)C1CCN(S(=O)(=O)N2CCOCC2)CC1 | -17.1 | 2.3 | -2.6 | -11.6 | 1.1
COc1ccc(-c2cn(/N=C/c3ccc(Cl)cc3Cl)c(N)n2)cc1 | -20.1 | 0.0 | 1.4 | 61.2* | 2.8
O=C(O)CC1C(=O)NCCN1Cc1ccc(F)c(F)c1 (stereo not drawn) | -14.0 | -3.3 | 0.4 | 64.7* | -3.0
O=S1(=O)CCN(c2ccccc2CC(c2c[nH]c3ccccc23)c2c[nH]c3ccccc23)CC1 | · | 88.0* | · | · | ·
O=C(NCC1c2ccccc2CCN1C(=O)CN1CCOCC1)C1CCCCC1 (stereo not drawn) | -26.9 | 63.2*[fluorescence artefact?] | -3.0 | -7.7 | -3.5
SMILES | Plk1 PBD FP | Smad3 inh | FAK blocker | PLK1 inh | EphB4 ephrin blk
CSc1nc(SCC(=O)NCc2ccco2)c2c3c(sc2n1)COC(C)(C)C3 | · | -1.5 | · | · | ·
C=CCn1c(C#N)c(N)sc1=N | -11.3 | 1.8 | 2.6 | 8.2 | 15.3*
CCn1nnnc1SCC(=O)N1CCCc2ccccc21 | -1.7 | -4.8 | -1.0 | -8.1 | -11.7
COC(=O)C1C2C=CC3(CN(C(C)C)C(=O)C13)O2 (stereo not drawn) | 13.4 | 1.2 | 3.7 | 54.8* | 3.5
O=CN[C@@H](Cc1cnc[nH]1)C(=O)O | · | -0.2 | · | · | ·
CN(C)CC/C=C1/c2ccccc2Sc2c(O)cc(Cl)cc21 | 14.9 | 3.3 | 40.2* | -9.7 | -0.9
Cc1cc(C)c2c(=O)[nH]c(SCC(=O)Nc3ccc(N(C)C)cc3)nc2n1 | 24.4 | -23.4 | 7.3 | 40.4 | 4.5
Nc1nncn1C(=O)c1c(Cl)cccc1Cl | -5.2 | 5.9 | -2.6 | 7.2 | -5.5
C=CCn1c(=O)c(C(=O)Nc2cccnc2)c(O)c2ccccc21 | -3.0 | 29.0 | 23.0* | -12.0 | -0.8
O=C1CN(C(=O)COc2ccccc2)CCN1 | -3.8 | -5.0 | 5.1 | 61.4* | 3.8
Nc1ccc(N(S(=O)(=O)c2ccccc2)S(=O)(=O)c2ccccc2)c(Cl)c1 | · | 87.1* | · | · | ·
Nc1c(S(=O)(=O)O)cc(Nc2cccc(S(N)(=O)=O)c2)c2c1C(=O)c1ccccc1C2=O | · | 29.5 | · | · | ·
O=c1c2cc(F)ccc2[nH]c(=S)n1CCCN1CCOCC1 | 5.3 | -1.7 | -4.6 | 0.3 | 1.3

Screens deposited in PubChem BioAssay by several laboratories.
